Experimental data published in PubChem BioAssay AID1159580 (chemical genetic matrix, 2015).
Hit rate of the full screen: of about 5,500 compounds, about 2,000 (36%) were called active. Roughly 18% stayed inconclusive and do not appear here. No stated cut-off is given here; in the data, active means normalized growth mostly below about 0.91 (no sharp cut-off); inconclusive means no clear call, values can overlap the other calls; inactive means mostly above about 0.92. The list shows a part of the results.

Assay: chemical genetic growth profiling, strain panel (AID 1159580);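 further: tested at 20 µM; growth read once vehicle control cultures reached saturation at 30 °C; 1 = growth at the plate median or of vehicle wells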
Settings: S. cerevisiae deletion strains, growth OD
[1] = locus YAR019C, strain CDC15, stronger effect = lower value
[2] = locus YBL105C, strain PKC1, stronger effect = lower value
[3] = locus YBR135W, strain CKS1, stronger effect = lower value
[4] = locus YBR136W, strain MEC1, stronger effect = lower value
[5] = locus YBR160W, strain CDC28, stronger effect = lower value
[6] = locus YDL017W, strain CDC7, stronger effect = lower value
[7] = locus YDL028C, strain MPS1, stronger effect = lower value
[8] = locus YDL101C, strain DUN1, stronger effect = lower value
[9] = locus YDL108W, strain KIN28, stronger effect = lower value
[10] = locus YDL132W, strain cdc53, stronger effect = lower value
[11] = locus YDL214C, strain PRR2, stronger effect = lower value
[12] = locus YDR052C, strain DBF4, stronger effect = lower value
[13] = locus YDR054C, strain cdc34, stronger effect = lower value
[14] = locus YDR226W, strain ADK1, stronger effect = lower value
[15] = locus YDR477W, strain SNF1, stronger effect = lower value
[16] = locus YER123W, strain YCK3, stronger effect = lower value
[17] = locus YER133W, strain GLC7, stronger effect = lower value
[18] = locus YFL009W, strain cdc4, stronger effect = lower value
[19] = locus YFL029C, strain CAK1, stronger effect = lower value
[20] = locus YFR003C, strain YPI1, stronger effect = lower value
[21] = locus YFR019W, strain FAB1, stronger effect = lower value
[22] = locus YFR028C, strain CDC14, stronger effect = lower value
[23] = locus YGR040W, strain KSS1, stronger effect = lower value
[24] = locus YGR052W, strain FMP48, stronger effect = lower value
[25] = locus YGR092W, strain DBF2, stronger effect = lower value
[26] = locus YHR030C, strain SLT2, stronger effect = lower value
[27] = locus YHR079C, strain IRE1, stronger effect = lower value
[28] = locus YHR082C, strain KSP1, stronger effect = lower value
[29] = locus YHR205W, strain SCH9, stronger effect = lower value
[30] = locus YIL147C, strain SLN1, stronger effect = lower value
[31] = locus YJL095W, strain BCK1, stronger effect = lower value
[32] = locus YJL128C, strain PBS2, stronger effect = lower value
[33] = locus YJL157C, strain FAR1, stronger effect = lower value
[34] = locus YJR016C, strain ILV3, stronger effect = lower value
[35] = locus YJR066W, strain TOR1 (second series), stronger effect = lower value
[36] = locus YJR066W, strain TOR1, stronger effect = lower value
[37] = locus YKL048C, strain ELM1, stronger effect = lower value
[38] = locus YKL067W, strain YNK1, stronger effect = lower value
[39] = locus YKL101W, strain HSL1, stronger effect = lower value
[40] = locus YKL193C, strain SDS22, stronger effect = lower value
[41] = locus YKL203C, strain TOR2, stronger effect = lower value
[42] = locus YLR113W, strain HOG1, stronger effect = lower value
[43] = locus YLR133W, strain CKI1, stronger effect = lower value
[44] = locus YLR403W, strain SFP1, stronger effect = lower value
[45] = locus YML070W, strain DAK1, stronger effect = lower value
[46] = locus YMR001C, strain CDC5, stronger effect = lower value
[47] = locus YMR205C, strain PFK2 (second series), stronger effect = lower value
[48] = locus YMR277W, strain FCP1, stronger effect = lower value
[49] = locus YNL006W, strain LST8, stronger effect = lower value
[50] = locus YNL020C, strain ARK1, stronger effect = lower value
[51] = locus YNL161W, strain CBK1, stronger effect = lower value
[52] = locus YNL183C, strain NPR1, stronger effect = lower value
[53] = locus YNL207W, strain RIO2, stronger effect = lower value
[54] = locus YNL222W, strain SSU72, stronger effect = lower value
[55] = locus YNL307C, strain MCK1 (second series), stronger effect = lower value
[56] = locus YOL078W, strain AVO1, stronger effect = lower value
[57] = locus YOL136C, strain PFK27, stronger effect = lower value
[58] = locus YOR061W, strain CKA2, stronger effect = lower value
[59] = locus YOR119C, strain RIO1, stronger effect = lower value
[60] = locus YOR231W, strain MKK1, stronger effect = lower value
[61] = locus YOR329C, strain SCD5, stronger effect = lower value
[62] = locus YPL031C, strain PHO85, stronger effect = lower value
[63] = locus YPL153C, strain RAD53, stronger effect = lower value
[64] = locus YPL204W, strain HRR25, stronger effect = lower value
[65] = locus YPL209C, strain IPL1, stronger effect = lower value
[66] = locus YPL256C, strain CLN2, stronger effect = lower value
[67] = locus YPR025C, strain CCL1, stronger effect = lower value
[68] = locus YPR106W, strain ISR1, stronger effect = lower value
[69] = locus YPR111W, strain DBF20, stronger effect = lower value
[70] = strain NNK1, stronger effect = lower value
[71] = strain TSCII, stronger effect = lower value

Measured: normalized growth

FC(F)(F)Oc1ccc(OCc2n[nH]c(=S)n2-c2ccc(Cl)cc2)cc1
inactive: [1] 0.984 | [2] 0.986 | [3] 0.989 | [4] 0.996 | [5] 0.991 | [6] 0.995 | [7] 0.99 | [8] 0.983 | [9] 0.987 | [10] 0.981 | [11] 1 | [12] 0.987 | [13] 0.989 | [14] 0.98 | [15] 0.994 | [16] 0.889 | [17] 1 | [18] 0.988 | [19] 0.985 | [20] 0.987 | [21] 0.988 | [22] 0.989 | [23] 1.01 | [24] 1.1 | [25] 0.944 | [26] 0.967 | [27] 1.07 | [28] 1.05 | [29] 1.01 | [30] 0.988 | [31] 1.15 | [32] 0.956 | [33] 1 | [34] 0.996 | [35] 0.986 | [36] 1.13 | [37] 0.965 | [38] 1.02 | [39] 0.986 | [40] 0.982 | [41] 1.05 | [42] 1.07 | [43] 1 | [44] 1 | [45] 1.01 | [46] 0.983 | [47] 1.01 | [48] 0.99 | [49] 0.986 | [50] 0.994 | [51] 0.989 | [52] 1.12 | [53] 0.99 | [54] 0.985 | [55] 0.999 | [56] 0.986 | [57] 0.994 | [58] 1.01 | [59] 1.02 | [60] 1.09 | [61] 0.99 | [62] 0.973 | [63] 0.983 | [64] 0.975 | [65] 0.987 | [66] 1.04 | [67] 0.991 | [68] 0.996 | [69] 0.992 | [70] 0.999 | [71] 0.987

CC(C)(C)OC(=O)NCc1n[nH]c(=S)n1-c1ccccc1
inactive: locus YAL013W, strain DEP1, stronger effect = lower value 1.03 | locus YBR229C, strain ROT2, stronger effect = lower value 1.01 | [8] 1.02 | locus YDL134C, strain PPH21, stronger effect = lower value 1.01 | locus YDR150W, strain NUM1, stronger effect = lower value 1 | locus YEL061C, strain CIN8, stronger effect = lower value 0.993 | locus YGR078C, strain PAC10, stronger effect = lower value 1.01 | locus YGR229C, strain SMI1, stronger effect = lower value 0.999 | [26] 1.09 | locus YHR087W, strain rtc3, stronger effect = lower value 1.01 | locus YJR043C, strain POL32, stronger effect = lower value 1.04 | locus YJR075W, strain HOC1, stronger effect = lower value 0.995 | locus YLR039C, strain RIC1, stronger effect = lower value 0.998 | locus YLR058C, strain SHM2 (second series), stronger effect = lower value 1.02 | locus YLR085C, strain ARP6, stronger effect = lower value 1.02 | locus YLR262C, strain YPT6, stronger effect = lower value 1.07 | locus YML094W, strain GIM5, stronger effect = lower value 1.01 | locus YMR219W, strain ESC1, stronger effect = lower value 1.01 | locus YMR263W, strain SAP30, stronger effect = lower value 1.01 | locus YNL153C, strain GIM3, stronger effect = lower value 0.958 | locus YNL298W, strain CLA4 (second series), stronger effect = lower value 1.06 | locus YNL322C, strain KRE1, stronger effect = lower value 0.999 | locus YNR030W, strain Alg12, stronger effect = lower value 1.01 | locus YPL055C, strain LGE1, stronger effect = lower value 1.02 | locus YPL241C, strain CIN2, stronger effect = lower value 0.994 | locus YPR135W, strain CTF4, stronger effect = lower value 1.12

FC(F)(F)Sc1ccc(OCc2n[nH]c(=S)n2-c2ccccc2)cc1
inactive: [1] 0.989 | [2] 0.983 | [3] 0.988 | [4] 0.983 | [5] 0.988 | [6] 0.987 | [7] 0.986 | [8] 0.981 | [9] 0.987 | [10] 0.993 | [11] 0.945 | [12] 0.989 | [13] 0.978 | [14] 0.981 | [15] 0.943 | [16] 0.873 | [17] 0.911 | [18] 0.983 | [19] 0.989 | [20] 0.988 | [21] 0.936 | [22] 0.993 | [23] 0.949 | [24] 0.939 | [25] 0.874 | [27] 0.896 | [28] 0.963 | [29] 0.957 | [30] 0.984 | [31] 0.917 | [32] 0.94 | [33] 0.92 | [34] 0.984 | [35] 0.906 | [36] 0.945 | [37] 0.953 | [38] 0.934 | [39] 0.891 | [40] 0.994 | [41] 0.961 | [43] 0.938 | [44] 0.954 | [45] 0.92 | [46] 0.991 | [47] 0.946 | [48] 0.992 | [49] 0.986 | [50] 0.904 | [51] 0.986 | [52] 0.879 | [53] 0.985 | [54] 0.99 | [55] 0.91 | [56] 0.996 | [57] 0.931 | [58] 0.971 | [59] 1 | [60] 0.907 | [61] 0.985 | [62] 0.909 | [63] 0.916 | [64] 0.893 | [65] 0.984 | [67] 0.989 | [68] 0.979 | [69] 0.959 | [70] 0.977 | [71] 0.983
active: [26] 0.814 | [42] 0.82 | [66] 0.82
